Common to all, as to set-up: scale not given: direction of the effect not stated beside the values
The target in test [1] is Protein translocase subunit SecA (Escherichia coli (strain K12)) (UniProt P10408). The test is described as follows: Assay to Identify E. coli SecA ATPase Inhibitors. Type of test: functional. The note with it: 30 µM.
The target in test [2] is T1, Ubiquitin-activating enzyme e1, putative (Leishmania donovani (strain BPK282A1)) (UniProt E9BSI1).
T1 sequence (whole entry): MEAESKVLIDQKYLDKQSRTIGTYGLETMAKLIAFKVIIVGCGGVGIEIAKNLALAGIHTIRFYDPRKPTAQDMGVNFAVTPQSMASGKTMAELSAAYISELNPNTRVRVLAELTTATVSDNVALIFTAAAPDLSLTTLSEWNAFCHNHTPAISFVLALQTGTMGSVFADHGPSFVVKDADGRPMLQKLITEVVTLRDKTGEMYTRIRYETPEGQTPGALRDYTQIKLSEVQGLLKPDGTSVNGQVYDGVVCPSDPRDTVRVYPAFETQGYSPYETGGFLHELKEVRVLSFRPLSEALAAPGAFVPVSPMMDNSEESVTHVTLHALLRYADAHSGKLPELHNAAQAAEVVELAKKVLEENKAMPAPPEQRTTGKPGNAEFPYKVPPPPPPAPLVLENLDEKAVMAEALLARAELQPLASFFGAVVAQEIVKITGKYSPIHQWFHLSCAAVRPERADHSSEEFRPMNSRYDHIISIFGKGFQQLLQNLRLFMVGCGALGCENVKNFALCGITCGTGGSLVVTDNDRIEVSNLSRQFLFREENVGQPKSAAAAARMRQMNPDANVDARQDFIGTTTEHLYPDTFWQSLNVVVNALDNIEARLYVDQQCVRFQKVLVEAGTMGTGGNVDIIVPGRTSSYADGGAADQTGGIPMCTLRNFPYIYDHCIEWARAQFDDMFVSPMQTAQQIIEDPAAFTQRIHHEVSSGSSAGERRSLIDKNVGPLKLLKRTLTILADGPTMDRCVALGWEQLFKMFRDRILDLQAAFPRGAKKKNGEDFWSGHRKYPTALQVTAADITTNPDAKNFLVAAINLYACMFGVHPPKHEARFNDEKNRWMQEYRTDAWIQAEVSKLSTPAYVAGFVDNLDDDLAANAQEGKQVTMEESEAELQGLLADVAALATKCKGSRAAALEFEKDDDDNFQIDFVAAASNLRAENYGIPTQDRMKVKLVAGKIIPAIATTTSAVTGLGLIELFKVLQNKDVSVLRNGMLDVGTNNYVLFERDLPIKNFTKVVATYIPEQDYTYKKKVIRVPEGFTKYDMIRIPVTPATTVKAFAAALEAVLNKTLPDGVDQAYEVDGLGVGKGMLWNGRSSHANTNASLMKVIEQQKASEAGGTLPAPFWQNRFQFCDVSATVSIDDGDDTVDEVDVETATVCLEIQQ
Nature of the test: Leishmania donovani Ubiquitin Activating Enzyme (LdE1). Type of test: functional. The following applies: 30 µM.

In test [3] the target is Sialic acid-binding Ig-like lectin 9 (Homo sapiens) (UniProt Q9Y336). Nature of the test: Hs-Siglec9 ALPHAscreen SOP 20170721. The following applies: 10 µM. For orientation: Bead proximity is the source of the signal in Alpha formats.
Chain of Sialic acid-binding Ig-like lectin 9 (Homo sapiens) (Q9Y336 whole entry): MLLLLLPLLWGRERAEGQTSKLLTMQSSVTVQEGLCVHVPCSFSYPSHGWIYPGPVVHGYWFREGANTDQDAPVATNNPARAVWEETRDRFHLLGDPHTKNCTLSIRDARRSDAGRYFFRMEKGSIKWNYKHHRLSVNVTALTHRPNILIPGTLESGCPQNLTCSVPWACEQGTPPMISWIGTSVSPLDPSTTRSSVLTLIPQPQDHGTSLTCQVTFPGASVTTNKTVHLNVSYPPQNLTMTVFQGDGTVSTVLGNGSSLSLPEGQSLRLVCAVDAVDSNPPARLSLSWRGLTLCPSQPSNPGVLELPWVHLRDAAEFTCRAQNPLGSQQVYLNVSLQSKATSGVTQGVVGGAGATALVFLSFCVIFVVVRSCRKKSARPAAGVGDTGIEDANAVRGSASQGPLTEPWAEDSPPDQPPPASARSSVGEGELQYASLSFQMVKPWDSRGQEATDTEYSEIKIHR
In test [4] the test system is Trypanosoma cruzi. Nature of the test: Trypanosoma cruzi phosphomannomutase and mannose-1-phosphate guanylyltransferase assay. The note with it: 10 µM. Type of test: functional.
In test [5] the target is T2, Arginase-2, mitochondrial (Homo sapiens) (UniProt P78540).
T2 sequence (whole entry): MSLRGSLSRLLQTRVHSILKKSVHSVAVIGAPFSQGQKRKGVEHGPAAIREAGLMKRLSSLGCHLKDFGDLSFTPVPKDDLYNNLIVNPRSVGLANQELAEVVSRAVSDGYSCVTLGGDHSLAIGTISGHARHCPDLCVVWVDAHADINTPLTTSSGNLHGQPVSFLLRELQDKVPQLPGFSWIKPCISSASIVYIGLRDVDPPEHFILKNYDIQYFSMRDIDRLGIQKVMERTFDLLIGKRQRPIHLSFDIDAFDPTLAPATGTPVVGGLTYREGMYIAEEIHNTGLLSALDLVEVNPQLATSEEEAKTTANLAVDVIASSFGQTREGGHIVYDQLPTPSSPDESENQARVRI
Nature of the test: in vitro enzyme assay to detect the production of urea directly proportional to the activity of Arginase II. Further: in the data most compounds retested in dose-response had high values. The note with it: 33.3 µM. Type of test: functional.

In test [6] the target is T3, Proteasome subunit beta (Trypanosoma cruzi) (UniProt O96673).
T3 sequence (whole entry): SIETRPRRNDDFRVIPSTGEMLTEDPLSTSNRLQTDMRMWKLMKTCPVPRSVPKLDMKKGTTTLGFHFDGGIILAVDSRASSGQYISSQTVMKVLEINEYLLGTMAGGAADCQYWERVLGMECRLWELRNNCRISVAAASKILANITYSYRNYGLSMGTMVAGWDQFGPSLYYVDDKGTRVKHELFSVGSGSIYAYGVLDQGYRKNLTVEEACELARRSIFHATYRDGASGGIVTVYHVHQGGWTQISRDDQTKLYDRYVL
The test is described as follows: Trypanosoma cruzi proteasome chymotrypsin-like activity (TcProtChymo) assay. Further: in the data most compounds retested in dose-response had high values. Type of test: functional. The note with it: 9.37 µM.

For test [7], the species on record is Homo sapiens. Nature of the test: To identify inhibition of the IFN signalling (Jak-Stat) pathway via expression of an eGFP reporter gene under the control of an IFN-stimulated response element (ISRE) containing MxA promoter. The following applies: 30 µM. It is filed as functional. Background: Reporter assays use an easily measured gene product as a stand-in for the process of interest.

The target of test [8] is T4, Tyrosyl-tRNA synthetase, putative (Trypanosoma cruzi (strain CL Brener)) (UniProt Q4DSP6).
T4 sequence (whole entry): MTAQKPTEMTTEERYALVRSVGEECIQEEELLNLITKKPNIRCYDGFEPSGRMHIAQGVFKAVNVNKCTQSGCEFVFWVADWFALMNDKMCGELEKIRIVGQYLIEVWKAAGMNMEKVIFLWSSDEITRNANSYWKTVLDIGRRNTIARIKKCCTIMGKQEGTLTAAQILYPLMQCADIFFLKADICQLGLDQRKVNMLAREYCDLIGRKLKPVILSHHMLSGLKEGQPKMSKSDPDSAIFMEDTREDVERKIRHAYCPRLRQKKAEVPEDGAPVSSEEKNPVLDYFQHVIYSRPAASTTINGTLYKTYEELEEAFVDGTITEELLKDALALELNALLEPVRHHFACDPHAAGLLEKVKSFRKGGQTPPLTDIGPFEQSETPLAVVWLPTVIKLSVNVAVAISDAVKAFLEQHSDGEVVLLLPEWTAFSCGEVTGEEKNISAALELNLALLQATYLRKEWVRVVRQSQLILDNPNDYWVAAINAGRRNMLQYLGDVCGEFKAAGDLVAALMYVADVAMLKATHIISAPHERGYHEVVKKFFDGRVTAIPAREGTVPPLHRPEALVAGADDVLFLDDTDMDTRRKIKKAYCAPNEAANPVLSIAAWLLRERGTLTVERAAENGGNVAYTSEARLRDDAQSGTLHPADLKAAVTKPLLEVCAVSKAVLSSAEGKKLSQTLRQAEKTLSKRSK
Nature of the test: Trypanosoma cruzi tyrosyl tRNA synthetase (TcYRS) _High Tyrosine SOP. Further: in the data most compounds retested in dose-response had high values. It is filed as functional. The note with it: 30 µM.

The target in test [9] is T4, Tyrosyl-tRNA synthetase, putative (Trypanosoma cruzi (strain CL Brener)). The test is described as follows: Trypanosoma cruzi tyrosyl tRNA synthetase (TcYRS) SOP. It is filed as functional. The note with it: 30 µM.
Test [10] has as its target Chromo domain-containing protein 1 (Saccharomyces cerevisiae (strain ATCC 204508 / S288c) (Baker's yeast)) (UniProt P32657). The test is described as follows: ScCHD-1 Enzyme Inhibition Assay. Further: in the data most compounds retested in dose-response had high values. The note with it: 30 µM. Type of test: functional.

Structures are written as SMILES. For some assays here: Entries with a potency or affinity are not part of this list.

Chain of Protein translocase subunit SecA (Escherichia coli (strain K12)) (P10408 whole entry): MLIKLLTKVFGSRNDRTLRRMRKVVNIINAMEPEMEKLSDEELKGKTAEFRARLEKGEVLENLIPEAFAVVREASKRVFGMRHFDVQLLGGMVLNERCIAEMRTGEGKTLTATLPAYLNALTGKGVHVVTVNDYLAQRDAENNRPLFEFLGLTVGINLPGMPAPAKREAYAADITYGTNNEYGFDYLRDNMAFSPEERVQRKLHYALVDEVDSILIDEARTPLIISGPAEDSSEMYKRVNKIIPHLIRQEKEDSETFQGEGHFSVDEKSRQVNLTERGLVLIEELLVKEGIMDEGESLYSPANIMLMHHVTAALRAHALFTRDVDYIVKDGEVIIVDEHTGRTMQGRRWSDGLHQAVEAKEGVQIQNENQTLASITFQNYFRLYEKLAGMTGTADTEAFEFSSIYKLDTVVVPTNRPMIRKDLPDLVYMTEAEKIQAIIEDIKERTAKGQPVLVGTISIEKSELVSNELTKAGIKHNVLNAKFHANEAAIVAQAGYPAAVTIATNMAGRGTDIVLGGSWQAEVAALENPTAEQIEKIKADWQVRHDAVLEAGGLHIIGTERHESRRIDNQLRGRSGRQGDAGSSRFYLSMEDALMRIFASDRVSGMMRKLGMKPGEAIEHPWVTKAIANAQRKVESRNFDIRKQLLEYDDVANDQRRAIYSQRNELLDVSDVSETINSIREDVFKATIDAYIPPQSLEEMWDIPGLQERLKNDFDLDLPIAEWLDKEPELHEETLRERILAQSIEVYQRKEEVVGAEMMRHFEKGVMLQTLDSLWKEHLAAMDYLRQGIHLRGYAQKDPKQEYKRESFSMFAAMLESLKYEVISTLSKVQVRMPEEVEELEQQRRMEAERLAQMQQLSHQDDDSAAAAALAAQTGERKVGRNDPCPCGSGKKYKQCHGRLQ
Chain of Chromo domain-containing protein 1 (Saccharomyces cerevisiae (strain ATCC 204508 / S288c) (Baker's yeast)) (P32657 whole entry, the tested form may be a part): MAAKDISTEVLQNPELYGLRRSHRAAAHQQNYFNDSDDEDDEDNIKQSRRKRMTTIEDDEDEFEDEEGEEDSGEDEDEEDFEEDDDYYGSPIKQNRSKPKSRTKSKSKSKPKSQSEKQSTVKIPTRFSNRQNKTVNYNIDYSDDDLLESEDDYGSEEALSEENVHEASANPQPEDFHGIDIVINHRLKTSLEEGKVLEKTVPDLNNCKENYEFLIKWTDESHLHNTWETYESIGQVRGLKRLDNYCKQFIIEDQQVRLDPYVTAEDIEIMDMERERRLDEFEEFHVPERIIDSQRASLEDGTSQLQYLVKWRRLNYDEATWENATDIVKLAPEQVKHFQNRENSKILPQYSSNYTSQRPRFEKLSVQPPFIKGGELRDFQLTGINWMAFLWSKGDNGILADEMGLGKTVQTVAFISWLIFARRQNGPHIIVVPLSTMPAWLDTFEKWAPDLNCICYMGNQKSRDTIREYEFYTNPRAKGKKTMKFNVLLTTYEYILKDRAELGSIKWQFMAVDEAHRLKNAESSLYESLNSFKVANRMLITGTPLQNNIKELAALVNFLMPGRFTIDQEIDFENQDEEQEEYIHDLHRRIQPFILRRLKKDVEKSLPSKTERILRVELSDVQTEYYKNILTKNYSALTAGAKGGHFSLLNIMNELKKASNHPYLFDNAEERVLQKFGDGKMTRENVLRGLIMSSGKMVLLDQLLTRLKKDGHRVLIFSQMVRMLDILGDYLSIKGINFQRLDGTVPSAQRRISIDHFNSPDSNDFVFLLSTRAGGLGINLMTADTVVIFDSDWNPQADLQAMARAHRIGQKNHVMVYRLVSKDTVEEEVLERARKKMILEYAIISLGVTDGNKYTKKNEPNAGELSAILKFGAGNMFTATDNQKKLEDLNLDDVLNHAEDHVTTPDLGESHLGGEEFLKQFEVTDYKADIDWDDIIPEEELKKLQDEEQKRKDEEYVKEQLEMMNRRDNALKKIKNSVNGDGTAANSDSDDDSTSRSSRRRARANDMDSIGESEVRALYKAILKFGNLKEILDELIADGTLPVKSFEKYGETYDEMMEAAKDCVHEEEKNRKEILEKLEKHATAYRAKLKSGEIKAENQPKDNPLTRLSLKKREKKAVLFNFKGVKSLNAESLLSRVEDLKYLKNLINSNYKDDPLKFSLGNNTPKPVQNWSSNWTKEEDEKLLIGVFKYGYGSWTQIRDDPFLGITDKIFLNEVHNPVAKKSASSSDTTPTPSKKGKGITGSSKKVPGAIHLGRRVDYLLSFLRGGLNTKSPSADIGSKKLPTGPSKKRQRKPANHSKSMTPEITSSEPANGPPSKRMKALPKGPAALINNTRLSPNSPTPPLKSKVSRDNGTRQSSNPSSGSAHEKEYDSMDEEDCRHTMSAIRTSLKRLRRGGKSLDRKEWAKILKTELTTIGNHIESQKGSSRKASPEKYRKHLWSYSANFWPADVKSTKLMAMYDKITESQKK

On to `Cn1cc(CN2C[C@@H]3COC[C@]3(CNC(=O)c3ccsc3)C2)cn1`, for which the Percent Effect in [1] is -3%; in test [2] it was -1.3%; in [3], 16.9%; in test [4] it was -3.6%; in test [5] it was -5.26%; in test [6] it was 9.27%. In addition, the Percent Effect in test [7] was -6.13%; in test [8] it was -1.58%; in [9], 0%; in test [10], -2.4%.
As for `COc1c(CNC2CCSc3ccc(F)cc32)c(C)nn1C` (stereo not given), the Percent Effect was 0.667% in test [1]; 13% in test [2]; 7.38% in test [3]; -0.373% in [4]; -12.5% in test [5]; 10.9% in test [6]. For the same molecule, the Percent Effect in test [7] was 64.7%; in [8] it was 5.88%; in test [9], 11.8%; in test [10], -4.85%.
As to `CCn1nc(C)c(CCNC(=O)C2CCCN(CC(N)=O)C2)c1C` (stereo not given), the Percent Effect in test [1] was -8.24%; in [2], 8.11%; in test [3] it was 27.7%; in [4], 9.02%; in test [5], 9.44%; in test [6] it was 5.14%. Also, the Percent Effect in test [7] was 12.5%; in test [8], 10.1%; in test [9], 17.1%; in [10], -5.53%.
As for `Cc1ccc(CN2CCCn3c(nc(Cn4cncn4)cc3=O)C2)s1`, the Percent Effect is -8.68% in test [1]; 11.7% in test [2]; -3.78% in test [3]; 2.43% in [4]; -1.22% in test [5]; 7.5% in test [6]. Also, the Percent Effect in [7] was -3.95%; in [8], 4.74%; in test [9], 12.8%; in test [10], -1.68%.
`CC(C)c1cc(CNC(=O)N2CCC(Cc3cnn(C)c3)C2)on1` (stereo not given): the Percent Effect in test [1] is -5.49%; in test [2], 10.3%; in test [3], -6.83%; in test [4] it was 5.92%; in [5], -1.23%; in test [6], 4.69%. Moreover, the Percent Effect is 4.85% in test [7], 1.44% in test [8], 8.43% in test [9] and -5.54% in test [10].
Consider `CCCN(CC)C(=O)c1cc2c(c3ccccc3n2C)n1C(=O)N(C)C`, for which the Percent Effect in test [1] was -6.54%; in test [2], 11.7%; in test [3], 4.77%; in test [4] it was 0.292%; in test [5], 4.05%; in test [6] it was 6.27%. Further, the Percent Effect in test [7] is -7.65%; in test [8] it was 6.84%; in test [9], 10.3%; in [10], -0.293%.
In the case of `CCOc1ncccc1NC(=O)NC1CCN(S(C)(=O)=O)CC1`, the Percent Effect was -4.68% in [1]; 2.6% in test [2]; -7.28% in test [3]; -6.34% in [4]; -6.76% in test [5]; 8.25% in test [6]. The Percent Effect in [7] was 25.1%; in test [8], 0.98%; in [9] it was 4.71%; in test [10], -11.6%.
As to `CC1CN(CC(=O)NC2CCCC2)CCN1c1ccc2nncn2n1` (stereo not given), the Percent Effect in test [1] is -1.74%; in test [2] it was 12.8%; in test [3] it was 1.41%; in test [4], 0.0939%; in test [5], 4.1%; in test [6], 15.8%. Moreover, the Percent Effect was 12.2% in test [7], 7.18% in test [8], 20.5% in test [9] and -1.24% in [10].
Regarding `CC(C)(C)c1n[nH]c(C2CN(C(=O)CCC3CC3)CCO2)n1` (stereo not given), the Percent Effect in test [1] is -3.72%; in test [2], 5.13%; in [3] it was -3.95%; in test [4], 9.86%; in [5], -1.23%; in test [6], 5.38%. Moreover, the Percent Effect in test [7] was -22.9%; in [8], 3.35%; in [9], 13.2%; in [10], -2.58%.
As to `CN(c1ccncn1)C1CC2(CCN(C(=O)c3ccsc3)C2)C1` (stereo not given), the Percent Effect in [1] was -2.12%; in test [2], 22.7%; in test [3], 0.226%; in test [4] it was 3.55%; in [5] it was -4.42%; in test [6], 17.2%. Also, the Percent Effect in [7] was 11.8%; in test [8] it was 0%; in test [9], 17.5%; in test [10] it was -21.9%.
As to `Cn1cc(C(=O)N2CCCC(n3cccn3)C2)c2ccccc21` (stereo not given), the Percent Effect in test [1] is -1.25%; in test [2] it was 8%; in test [3] it was -2.42%; in [4], -5.62%; in test [5], 7.09%; in test [6], 3.65%. Moreover, the Percent Effect in test [7] is 9.06%; in test [8], 2.63%; in [9], 5.13%; in test [10], -11.9%.

Source of the values: ChEMBL document CHEMBL3988442, “University of Dundee, Small-Polar-MMV Screening Library” (2021).
